Screening results: PubChem, several laboratories
PostGolgi ctrl: inhibits growth of the yeast control strain; efflux-deficient yeast background strain, growth absorbance A615, 16 h; inhibition, % at 10 µM; actives 5% (n = 98,000)
Calb biofilm kill: kills Candida albicans biofilms; inhibition, % at 6 µM; actives 0.14% (n = 85,000); C. albicans biofilm + clotrimazole, Alamar Blue;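 active = inhibition above 20%; inactive = inhibition below 20%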;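 note: preformed 24 hr biofilms exposed to compound for 48 hr; 0% = biofilm without compound and 100% = blank killed by clotrimazole plus chlorhexidine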
EphB4 ephrin blk: blocks human EphB4 binding to ephrin-B2. AID 720. actives 0.15% (n = 97,000). EphB4 LBD / TNYL-RAW-Alexa532 peptide, fluorescence polarization. inhibition, % at 7 µM;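 active = inhibition above the screen-wide mean inhibition plus 3 SD, cut at about 15% in these data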;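 note: 0% = DMSO wells and 100% = excess unlabeled TNYL-RAW peptide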
PostGolgi yeast: growth inhibition of a yeast mutant, post-Golgi transport screen. post-Golgi transport phenotypic cell assay. inhibition, % at 10 µM. actives 0.9% (n = 98,000). AID 739;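 note: yeast cells grown in 1536-well plates; yeast grown about 18 h at 30C before absorbance read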
An asterisk follows results filed as active; · = no result shown; ! = a repeat was not active. Sampled rows, rich in hits. Any-hit rate of the full collection: about 5.2%. Cut-off read from the data, not from the text of the source, unless noted: active = inhibition above about 30%; inactive = the rest.

SMILES | PostGolgi ctrl | Calb biofilm kill | EphB4 ephrin blk | PostGolgi yeast
CCCC1(CCC)NC(=O)N(CC(=O)N2CCN(C(=O)c3ccco3)CC2)C1=O | 9 | · | 5 | 12
N=c1c2c(-c3ccccc3)c(-c3ccccc3)n(Cc3ccccc3)c2ncn1CCO | 18 | 0 | 8 | 23
O=c1c2cccnc2[nH]c(=S)n1CCC1=CCCCC1 | 2 | -2 | -2 | -1
O=C(CCn1c(=O)c2sccc2n(CC(=O)OCc2ccccc2)c1=O)NCc1ccccc1 | -3 | 8 | -6 | 9
N#CC1=C(N)Oc2cc(O)ccc2C1c1ccncc1 (stereo not drawn) | -2 | 7 | -7 | -3
Cc1ccc(CN(C#N)c2nc(C)cc(C)n2)cc1 | 9 | 6 | -2 | -1
Cc1nn(C(C)C(=O)NNC(=S)Nc2ccc(F)cc2)c(C)c1[N+](=O)[O-] (stereo not drawn) | 1 | · | -4 | 1
CCCn1c(NC(=O)c2ccccc2)nc2ccccc21 | 39* | 7 | -3 | -1
Cc1cc(Cl)ccc1Oc1nccc(N(C)C)c1C#N | 11 | · | 4 | -7
CC(C)(C)NC(=O)CN(C(=O)Cn1nnc(-c2ccccc2F)n1)c1cccc2c1CCCC2 | -2 | · | 0 | 12
Cn1c(=O)n(C/C=C/c2ccccc2)c(=O)c2c1nc1n2CCCN1Cc1ccccc1 | 32* | 3 | 3 | -1
CC1=C(C(=O)OCC(C)C)C(c2cc3c(cc2Br)OCO3)NC(=O)N1C (stereo not drawn) | 38* | 9 | -11 | -2
CCOc1ccc(-c2cc3nc(C4CCN(C(=O)OC(C)(C)C)CC4)c(C(=O)O)cn3n2)cc1 | 17 | · | 2 | 4
CC(NC(=O)c1ccccc1NC(=O)CSc1nnnn1C)c1ccccc1 (stereo not drawn) | 33* | 1 | 4 | 20
CCOC(=O)C1C(=O)C=C(c2ccc([N+](=O)[O-])cc2)CC1c1ccccc1 (stereo not drawn) | 38* | · | 4 | 23
CN(C)c1ccnc(-n2cccc2/C=N/OCc2ccc(F)cc2Cl)c1C#N | 34* | 3 | -6 | -8
CCOc1ccc2nc(NC(=O)C3CCCN(S(=O)(=O)c4cccs4)C3)sc2c1 (stereo not drawn) | 48* | 9 | -1 | 75*
Clc1cccc(CON/C=N/c2ncnc3sccc23)c1 | 35* | · | 3 | 21
CCn1c2ccccc2c2cc(NC(C)=O)ccc21 | 13 | 44* | 3 | -5
CCc1ccc(OCC(=O)N(C)CCC#N)c(Br)c1 | 39* | 5 | -6 | -14
Cc1nnc(SCC(=O)Nc2nsc(-c3ccc(C(C)(C)C)cc3)n2)s1 | 62* | 5 | -8 | -1
Cc1cccc(-n2nnc(C(=O)N3CCc4ccccc4C3)c2N)c1 | 34* | 10 | 2 | -1
COc1ccc(S(=O)(=O)N2CCN(C(=O)COc3ccc4c(C)cc(=O)oc4c3)CC2)cc1 | 30* | 0 | -9 | 5
CCCn1nc2cc(C(=O)N(CC)c3ccc(OC)cc3)ccc2c1OCC | 13 | · | -14 | -6
CC1CCN(C(=O)Nc2ccc3nsnc3c2)CC1 | 3 | 7 | 4 | 16
SMILES | PostGolgi ctrl | Calb biofilm kill | EphB4 ephrin blk | PostGolgi yeast
CC(C)NC(=O)C1(O)c2ccccc2NC(=O)N1c1ccc(Cl)c(Cl)c1 (stereo not drawn) | 15 | 0 | · | 19
Cc1ccccc1NC(=O)c1ccc(-n2cncn2)nc1 | 20 | · | -2 | -5
CC(NC(=O)Cc1cccs1)C(c1cccs1)N1CCN(c2ccccc2F)CC1 (stereo not drawn) | 36* | 10 | 3 | 6
CC1=C(CC(=O)c2ccccc2)C(=O)c2ccccc2C1=O | 10 | · | -4 | 3
Cc1cc2n(c(=O)c1C#N)CCCN2c1ccccc1 | · | 6 | 10 | ·
CC(C)C(NC(=O)CN1C(=O)c2ccccc2S1(=O)=O)C(C)C | 31* | 3 | -4 | -2
O=C(CSc1nc2c(sc3ccccc32)c(=O)n1Cc1ccco1)NCC1CCCO1 (stereo not drawn) | 32* | -3 | -11 | 6
CCCSc1nnc(NC(=O)c2nc(SC)ncc2Cl)s1 | 35* | 1 | -2 | 3
CCCCOCCCNC(=O)c1cccs1 | -2 | 6 | -5 | -1
COc1cccc(CNC(=O)C23CN(Cc4ccccc4)CC2C(c2ccc([N+](=O)[O-])cc2)=NO3)c1 (stereo not drawn) | 33* | · | 5 | -4
COc1ccc[nH]c1=O | 14 | 7 | 1 | 3
Cc1cc(C)n(-c2nc3sc4c(c3c(=O)[nH]2)CCCC4)n1 | 98* | 7 | -3 | 99*
Clc1ccc(OCCCNCc2ccccc2)c(Br)c1 | 31* | · | 3 | -37
COc1ccc(CNC(=O)C2CCCN(S(=O)(=O)c3cc(C)ccc3OC)C2)cc1 (stereo not drawn) | 40* | 7 | -7 | -5
CCc1ccc2c(CN3CCN(S(=O)(=O)c4ccc5c(c4)OCCO5)CC3)cc(=O)oc2c1 | 33* | · | -2 | 5
COc1ccc(OC)c(-c2nnc(NC(=O)C(C)Sc3nncn3C)s2)c1 (stereo not drawn) | 6 | 23* | 4 | 0
CCOc1ccc(C(=O)CSc2nnc3ccccn23)cc1 | 4 | 7 | 0 | -3
COc1ccc(C(=O)c2c[nH]c3ccccc23)cc1 | 8 | 2 | 0 | 11
O=C(c1ccc(COc2ccccc2Br)o1)N1CCCCCC1 | 38* | 2 | 7 | -1
CC(C)CN1C(=O)c2ccc(NC(=O)c3cccs3)cc2C1=O | 6 | 4 | 3 | -3
N#CCSc1nnc(COc2cccc3ccccc23)n1-c1cccc(Cl)c1 | 54* | · | -5 | -10
O=C(c1ccc2c(=O)n3c(nc2c1)CCCCC3)N1CCN(C(c2ccccc2)c2ccccc2)CC1 | 13 | · | 0 | -8
N#Cc1cccc(-n2c(-c3ccccc3)nnc2-c2ccccc2)c1C#N | 24 | 3 | 3 | 4
Cc1ccc(NS(=O)(=O)c2ccc(CCC(=O)N3CCOCC3)cc2)cc1 | 0 | 8 | 0 | -15
O=C(NCC1CCCO1)c1nnc(Cc2ccc(F)cc2)o1 (stereo not drawn) | · | -1 | · | ·
SMILES | PostGolgi ctrl | Calb biofilm kill | EphB4 ephrin blk | PostGolgi yeast
COC(=O)c1ccc(Oc2cc(C)nc(NCc3ccccc3)n2)cc1 | 5 | -3 | 8 | -8
CCc1ccc2nc(SCC(=O)N3CCCCC3)c(C#N)cc2c1 | · | 6 | -3 | ·
Cc1ccc(CNc2cc(-c3nn4c(C)nnc4s3)ccc2C)s1 | 32* | -2 | -7 | 8
COCCN(C(=O)C(C)C)c1nnc(-c2ccc(C)cc2)s1 | 8 | 1 | 9 | 5
Cc1ccc(-n2c(O)c(/C=N/n3cnnc3)c3ccccc3c2=O)cc1 | 34*! | 10 | -2 | 3
O=C(Nc1ccc(N2CCN(C(=O)c3ccco3)CC2)c(Cl)c1)c1c(F)c(F)c(F)c(F)c1F | 63* | 9 | 3 | 22
Fc1ccc(C2C3=C(Nc4ncnn42)c2ccccc2OC3c2ccncc2)cc1 (stereo not drawn) | 8 | 4 | 2 | -8
Cc1ccc(-c2nn(-c3cc(Cl)ccc3[N+](=O)[O-])c(=O)c3ccccc23)cc1 | 37* | · | -2 | -1
C=CCNc1nc(N(c2ccccc2)c2ccccc2)nc(-n2ccnc2)n1 | 35* | 8 | 2 | -1
Cc1ccc(-c2nnc(SCC(=O)N3CCOCC3)nc2-c2ccc(C)cc2)cc1 | -3 | 6 | -1 | -9
CC(C)c1ccc2c(c1)C(c1ccc(N3CCOCC3)cc1)=NNC(c1cccs1)=N2 | 42* | · | 2 | -1
CC1CN(CC(O)COc2ccc(C(C)C)cc2)CC(C)O1 (stereo not drawn) | 22 | 6 | -11 | 59*
